# Measured values taken from PubChem BioAssay AID651658 (Broad Institute, 2012).
# The campaign covered roughly 340,000 compounds. About 5,100 (1.5%) were called active. The list comes from a sample in which actives are over-represented; it also holds similar structures and randomly drawn compounds. A number with no mark means an inactive call.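 The calls were made as follows: active = mean Tm shift, scaled 0 neutral to 100 positive control, at about 1.3% or above, every replicate too (limit read from the data); inconclusive = no clear call, values can overlap the other calls; inactive = the rest.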
# Biological target: Fibroblast growth factor 22 (Homo sapiens) (UniProt Q9HCT0)
# Sequence (Q9HCT0 whole entry, looked up): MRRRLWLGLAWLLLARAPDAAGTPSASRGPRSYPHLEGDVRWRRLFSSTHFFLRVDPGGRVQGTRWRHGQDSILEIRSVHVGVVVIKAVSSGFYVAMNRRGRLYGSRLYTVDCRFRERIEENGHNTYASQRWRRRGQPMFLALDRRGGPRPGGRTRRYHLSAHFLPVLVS
# Assay: FGF22 ligand-induced thermal stabilization – biophysical, thermal shift, single point, FGF22 synaptogenesis inhibitor project, primary screen (AID 651658)
# Conditions: recombinant FGF22 thermal shift, SYPRO orange fluorescence; at 9.99 µM; active compounds read high; percent of sucrose octasulfate shift, DMSO zero
row,Compound,"activity (Tm shift, normalised)"
1,O=C(NN1C(=O)C2C3C=CC(O3)C2C1=O)c1ccccc1 (configuration not stated),1.65% (active)
2,CCOc1ccc(CN2CCN(CCCc3ccccc3)C(CCO)C2)cc1 (configuration not stated),-0.164%
3,COc1ccc(Cc2nnc(SCC(=O)c3cccc([N+](=O)[O-])c3)n2C)cc1,0.217%
4,CCN(CC)N=Nc1cccc(NC(C)=O)c1,0.992%
5,CN(CCc1cn[nH]c1)C(=O)CC1C(=O)NCCN1Cc1cccc(Oc2ccccc2)c1 (configuration not stated),0.231%
6,CCCNC(=O)C[C@@H]1CC[C@H]2[C@@H](COC[C@@H](O)CN2Cc2ccccc2F)O1,0.109%
7,C[C@@H]1CN([C@@H](C)CO)S(=O)(=O)c2ccc(C3=CCCC3)cc2O[C@H]1CN(C)C(=O)CC1CC1,-0.028%
8,O=S(=O)(c1ccccc1)N(Cc1cccc(F)c1)c1ccccc1,-0.239%
9,CCCc1cc(=O)[nH]c(SCC(=O)Nc2ccc(C(=O)Nc3ccccc3OC)cc2)n1,-0.412%
10,COC(=O)[C@@H]1[C@@H](CO)[C@@H]2Cn3c(ccc(-c4ccc(OC)cc4)c3=O)[C@@H]2N1C,0.199%
11,CCCNC(=O)N(C)C[C@@H]1Oc2cc(-c3ccccc3)ccc2S(=O)(=O)N([C@H](C)CO)C[C@H]1C,-0.206%
12,CC(=O)Nc1ccc(-c2csc(NC(=O)Nc3ccccc3)n2)cc1,44.8% (active)
13,COc1ccc(-n2nc(C(=O)Nc3cc(OC)c(OC)c(OC)c3)c3ccccc3c2=O)c(OC)c1,0.293%
14,CCCNC(=O)N1CCC2(CC1)CN(C(=O)CN1CCOCC1)[C@H](CO)c1[nH]c3cc(OC)ccc3c12,-0.015%
15,COCC(=O)Nc1ccc2c(c1)OC[C@H](C)N(Cc1ccccc1)C[C@H](C)[C@@H](OC)CN(C)C2=O,-0.276%
16,NS(=O)(=O)c1ccc2nc(NC(=O)C3=COCCO3)sc2c1,-0.051%
17,CC(=O)Nc1ccc(S(=O)(=O)N(CCc2ccccc2)CC(=O)N/N=C/c2ccc(C(=O)O)cc2)cc1,1.76% (active)
18,CO[C@H]1CN(C)C(=O)c2ccc(NC(=O)c3ccno3)cc2OC[C@@H](C)N(S(C)(=O)=O)C[C@H]1C,0.142%
19,O=C(NCC(F)(F)F)[C@H]1[C@H](CO)[C@H]2Cn3c(ccc(-c4ccncc4)c3=O)[C@H]2N1Cc1ccncc1,-0.221%
20,COc1ccc(C(=O)CCc2ccccc2O)c(OC)c1,-0.131%
21,Cc1noc(C)c1NC(=O)N(C)C[C@H]1OCCCC[C@@H](C)Oc2ccc(NC(=O)NC(C)C)cc2C(=O)N([C@H](C)CO)C[C@@H]1C,0.234%
22,O=C(C1CCCCC1)N1[C@H](CO)[C@@H](c2ccccc2)C12CN(Cc1cccc(Cl)c1)C2,-0.133%
23,CCCN1C[C@H](C)[C@@H](OC)CN(C)C(=O)c2cc(NS(=O)(=O)CC)ccc2OC[C@H]1C,-0.257%
24,O=C(Cc1ccccn1)NCC[C@H]1CC[C@H](NC(=O)Nc2ccc(F)cc2)[C@@H](CO)O1,0.059%

row,Compound,"activity (Tm shift, normalised)"
1,C[C@H]1CN([C@@H](C)CO)C(=O)c2cc(-c3ccccc3)cnc2O[C@H]1CN(C)C(=O)C1CCOCC1,0.036%
2,COc1ccc(OCc2n[nH]c(=S)n2N)cc1,0.243%
3,COc1ccc2c(c1)CCc1cn3ncc(C#N)c3nc1-2,-0.072%
4,C[C@@H]1CN([C@@H](C)CO)S(=O)(=O)c2ccc(-c3ccncc3)cc2O[C@@H]1CN(C)C(=O)Nc1ccc(F)cc1,1.27% (active)
5,CCc1nc2ccccc2c(C(=O)NCc2ccc(OC)cc2)c1C,43.4% (active)
6,O=C1C=C(c2ccccc2)CCC1,43.9% (active)
7,COc1ccccc1N(CC(=O)Nc1ccc(C(F)(F)F)cc1)S(C)(=O)=O,43.3% (active)
8,O=C(CSc1nnc(-c2ccncc2)o1)NCc1ccc(Cl)cc1,43.9% (active)
9,COc1ccccc1C#Cc1cnc2c(c1)C(=O)N([C@H](C)CO)C[C@H](C)[C@H](CN(C)S(=O)(=O)c1cn(C)cn1)O2,0.666%
10,Cc1ccc(S(=O)(=O)N[C@@H]2CC[C@@H](CCn3cc(C4CC4)nn3)O[C@@H]2CO)cc1,-0.331%
11,COc1cccc(NC(=O)N2C3CCCC2CC(NC(C)=O)C3)c1 (configuration not stated),0.301%
12,COCC(=O)N(C)C[C@H]1Oc2cc(C#C[C@@H](C)O)ccc2S(=O)(=O)N([C@@H](C)CO)C[C@@H]1C,0.023%
13,COc1ccc(S(=O)(=O)Nc2ccc3c(c2)C(=O)N([C@@H](C)CO)C[C@H](C)[C@H](CN(C)Cc2ccc(C(=O)O)cc2)OCCCC[C@@H](C)O3)cc1,2.26% (active)
14,C[C@H](CO)N1C[C@H](C)[C@H](CN(C)Cc2ccccc2)OCCCC[C@H](C)Oc2ccc(NC(=O)CCC(F)(F)F)cc2C1=O,-0.091%
15,CC(C)(C)C(=O)NCCCNc1ccc([N+](=O)[O-])cc1,43.5% (active)
16,COc1ccc2c3c(n(C)c2c1)[C@H](CO)N(C(=O)NC(C)C)CC31CN(CC2CCCCC2)C1,-0.103%
17,COc1ccc2c3c([nH]c2c1)[C@H](CO)N(C(=O)c1ccccc1)CC31CN(C(=O)Nc2cccc(F)c2)C1,0.15%
18,Cc1ccc(OCCCC(=O)Nc2ccc(S(=O)(=O)Nc3cc(C)nc(C)n3)cc2)cc1,-0.115%
19,NS(=O)(=O)c1ccccc1NC(=O)c1c(O)c2ccccc2[nH]c1=O,0.089%
20,O=C(COC(=O)/C=C/c1ccc(Cl)cc1)NC1CCS(=O)(=O)C1 (configuration not stated),0.02%
21,C[C@]12CCC(=O)C=C1C=CC1C2CC[C@@]2(C)C1CC[C@@]21CCC(=O)O1 (some centres not stated),43.7% (active)
22,COc1ccc(CN2CCN(C(=O)c3cc(C4CC4)nn3-c3ccccc3)CC2)cc1F,-0.038%
23,C[C@@H]1CN([C@@H](C)CO)C(=O)Cc2cc(NC(=O)Nc3cccc4ccccc34)ccc2O[C@H]1CN(C)CC1CCCCC1,0.094%
